DUSP3 inh: DUSP3 (human) phosphatase inhibition. P51452. inhibition, % at 13.3 µM. 290,000 compounds, 0.52% hits. AID 1654. recombinant VHR phosphatase, pNPP absorbance; in the data active = inhibition above about 50%
3CLpro inhibitor: SARS-CoV 3CLpro protease inhibition; P0C6X7; recombinant SARS-CoV 3CLpro, quenched FRET peptide cleavage; inhibition, % at 6 µM; 290,000 compounds, 0.14% hits; in the data active = inhibition above about 12%
BJeLR lethal: kills HRASV12-expressing BJeLR cells; 300,000 compounds, 0.17% hits; AID 1554; BJeLR (HRASV12) viability, CellTiter-Glo ATP luminescence, 48 h; inhibition, % (test concentration not listed); in the data active = inhibition above about 50%
PrPC surface inh: inhibitors of human cell surface prion protein PrPC; P04156; TR-FRET read-out; inhibition, % at 13.8 µM; 370,000 compounds, 0.43% hits; AID 720596; in the data active = inhibition above about 24%; also: 0% = median of the test wells and 100% = reference compound wells
PrPC TRFRET cf: cell surface PrPC inhibition, TR-FRET confirmation. shares compounds with PrPC surface inh. cell surface PrPC level. inhibition, % at 13.8 µM. 1,500 compounds, 65% hits. AID 743200; in the data active = inhibition above about 25%
LD9 cytotox: counter-screen for PrPc inhibitors: cytotoxicity in LD9 cells. inhibition, % at 13.8 µM. shares compounds with PrPC surface inh. luminescence viability. AID 743201. 1,500 compounds, 29% hits; in the data active = inhibition above about 9.5%
An asterisk follows results filed as active; x = not tested or not shown. This is a sample that favours compounds with a hit; in the whole collection about 1.1% have one here.

SMILES	DUSP3 inh	3CLpro inhibitor	BJeLR lethal	PrPC surface inh	PrPC TRFRET cf	LD9 cytotox
CCOc1ccc(NC(=O)Nc2cccn(Cc3ccccc3)c2=O)cc1	7	0	6	30*	15	-7
CC[C@@H](CCCc1ccc(OC)cc1)CCC(=O)N(c1ccccc1)c1ccccc1	x	x	x	0	x	x
Cc1cc2cc(CNC(=O)Nc3ccc(Cl)c(Cl)c3)ccc2n1C	12	-1	-23	33*	22	-8
CCCCCCCCN1C(=O)[C@@H](CC(=O)N2CCSCC2)C[C@@]2(C(=O)OC)C1=C[C@H](C(C)C)O[C@@H]2C1CC1	x	x	x	4	x	x
COc1ccc(C(O)c2ncc(-c3cccc(F)c3)[nH]2)cc1F (stereo unspecified)	x	x	x	-2	x	x
CC(C)(C)c1ccc(S(=O)(=O)Nc2ccc(C(O)(C(F)(F)F)C(F)(F)F)cc2)cc1	x	x	x	26*	4	-4
COc1ccc(C(=O)NCc2ccc3c(c2)cc(C)n3C)cc1	7	-4	-7	66*	9	-5
O=C(Nc1cccnc1)c1ccc(COc2cc(Cl)ccc2Cl)o1	20	-5	7	13	x	x
O=C(NCCN1CCOCC1)c1ccc([N+](=O)[O-])cc1[N+](=O)[O-]	8	-1	7	-59	x	x
Cc1ccc(Cn2nnc3c2-c2ccccc2S(=O)(=O)N(C)C3)cc1	x	x	x	-6	x	x
COc1ccc(Cl)cc1C(=O)Nc1cccc(-c2ccc3nncn3n2)c1	-7	2	-5	83*	88*	3
O=C(NC(=S)NCc1cccnc1)c1cc(Br)ccc1Cl	29	4	-8	5	x	x
O=C(NC1CC1)C1CCCN(C(=O)Nc2ccc(F)cc2)C1 (stereo unspecified)	-5	-2	-7	31*	15	0
COc1cc(CN2CCN(Cc3ccc4cc(F)ccc4n3)CC2CCO)cc(OC)c1 (stereo unspecified)	-29	-7	-12	-14	x	x
Cc1ccc2cccc(NS(=O)(=O)c3ccccc3)c2n1	1	3	69*	34*	67*	71*
CCOC(=O)c1ccc2nc(NC(=O)c3ccco3)sc2c1	4	0	11	-4	x	x
CCOc1ccc(C(=O)Nc2ccccc2CC)cc1[N+](=O)[O-]	-8	-2	-10	-9	x	x
OC[C@@H]1CN(Cc2ccc(Cl)cc2)C[C@H](n2cnc3c(Nc4ccccc4)ncnc32)O1	x	x	x	41*	20	-2
COc1ccc(Br)cc1CNC(=O)c1ccc2c(c1)N(C)CCS2	25	2	-6	37*	51*	-1
Cc1ccc(NC(=O)C2CCCN(C(=O)Nc3ccc(F)cc3)C2)cc1 (stereo unspecified)	22	5	-6	-4	x	x
O=C(Cc1cccs1)Nc1cccc(C(=O)Nc2ccco2)c1	13	1	x	27*	10	-7
CCCCCCCCCCCCCCCCn1cc[n+](C)c1	0	0	16	34*	49*	42*
CCN(C(=O)COC(=O)c1ccccc1Nc1ccccc1)c1c(N)n(Cc2ccccc2)c(=O)[nH]c1=O	x	x	x	33*	24	-3
COc1ccc(OCC(O)Cn2c(N3CCCCC3)nc3c2c(=O)[nH]c(=O)n3C)cc1 (stereo unspecified)	17	-1	-12	2	x	x
Cc1cc2nc(-c3cccc(Br)c3)c(Cc3ccccc3)n2c(C)c1Br	x	x	x	2	x	x
SMILES	DUSP3 inh	3CLpro inhibitor	BJeLR lethal	PrPC surface inh	PrPC TRFRET cf	LD9 cytotox
CCc1nc(SCC(=O)NNC(=O)c2ccc(OC)cc2)c2ccccc2n1	8	5	7	109*	116*	-10
CCOC(=O)c1csc(NC(=O)c2ccc(OCC)cc2)n1	13	-1	3	30*	20	-1
COc1ccc(/C=N/NC(=O)c2cccc([N+](=O)[O-])c2)cc1O	35	2	6	-7	x	x
COc1ccccc1CCC[C@@H](CCS(=O)(=O)C(C)C)CC1CCCCC1	x	x	x	-3	x	x
NC(N)=NS(=O)(=O)c1ccc(NC(=S)NC(=O)c2ccc3c(c2)OCO3)cc1	-12	-3	2	47*	56*	-9
Cc1cccc(N=C2NC(=O)/C(=C/c3cccn3C)S2)c1C	13	5	-9	-7	x	x
COC(=O)c1cc2c(c3c4cc(OC)ccc4n(S(=O)(=O)c4ccc(OC)cc4)c13)C(=O)N(Cc1ccco1)C2	x	x	x	2	x	x
Cc1ccc(N(C(=O)c2snc(C(N)=O)c2N)C(C(=O)NCCC(C)C)c2ccco2)cc1 (stereo unspecified)	25	7	2	27*	34*	2
COc1cccc(N2CC(NS(=O)(=O)c3cccnc3)CC2=O)c1 (stereo unspecified)	x	x	-10	1	x	x
Cc1cc2ccccc2n1CCNC(=O)C1CCCC1	24	1	-3	40*	4	1
Cc1c(C(=O)Nc2ccncc2)sc2nc(-c3ccc(F)cc3)cn12	13	1	-10	56*	53*	12*
Cc1ccc(CNC(=O)c2ccc(C)s2)cc1	x	x	-12	7	x	x
O=C(Nc1ccccc1)N1CCCc2ccccc21	22	6	6	1	x	x
CO[C@H]([C@H](C)/C=C/N(C)C=O)[C@@H](C)C(=O)CC[C@H](C)[C@H](O)[C@H](C)[C@H]1OC(=O)/C=C/C(C)=C/C[C@H](O)C[C@@H]2C=CC[C@@H](C[C@H](OC)[C@@]3(CO3)[C@@H](OC)C[C@@H](OC)[C@@H]1C)O2	x	x	x	41*	37*	39*
CCOc1ccc(C(=O)N/N=C/c2cccc3cccnc23)cc1	7	2	7	25*	24	4
COc1cc(C2=NOC(C(=O)NCc3cccs3)C2)cc(OC)c1OC (stereo unspecified)	12	3	20	13	x	x
O=C(Nc1ccc(Br)cn1)c1ccc(Br)s1	15	8	7	28*	44*	-3
CC(C)NC(=S)n1cc(C(=O)c2cc(Cl)cc(Cl)c2O)cn1	14	1	1	41*	10	-3
COC(=O)C1CN(Cc2cn(Cc3ccc(C)cc3)nn2)CCS(=O)(=O)N1Cc1ccc(C)cc1 (stereo unspecified)	x	x	x	5	x	x
O=C1[C@H]2[C@@H](c3ccccc3)N[C@]3(CCCN(Cc4ccc(Br)cc4)C3=O)[C@H]2C(=O)N1Cc1ccccc1	x	x	x	-1	x	x
Cc1onc(-c2ccccc2Cl)c1C(=O)NCc1ccc2c(c1)cc(C)n2C	18	x	9	66*	10	-3

From PubChem
